Test results reported in the supplement of paper PMC10849652.
About 8,800 targets were measured; listed, in parts, are those with a hit and a random draw of the rest. About 0.5% of all pairs of compound and target were hits.

Assays:
Assay in all cases: log2 fold change, soluble protein after heating vs DMSO (PISA); higher = thermal stabilisation; K562 lysate, 10 uM; active = over 0.2 and 3.5 SD of the protein, either way, in both replicates (recomputed)
vemurafenib = compound: CCCS(=O)(=O)Nc1ccc(F)c(C(=O)c2c[nH]c3ncc(-c4ccc(Cl)cc4)cc23)c1F [vemurafenib]
In short: (§1)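 K562 pellets were dounce-homogenised in PBS pH 7.4 containing 1 mM MgCl2, and the crude extract, at 1 mg/mL protein, was exposed to 10 μM compound for 30 min. Aliquots were heated for 3 min across 48°C-58°C, pooled, brought to 0.5% NP-40 at 4°C and spun at 21,000xg for 90 min, with the supernatant taken as soluble protein. TMTpro 16plex LC-MS/MS with equalised channel sums quantified that protein. Values are log-two fold changes in thermal stability relative to solvent controls, taken from duplicates.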

[1] = compound: CCCS(=O)(=O)Nc1ccc(F)c(C(=O)c2c[nH]c3ncc(Cl)cc23)c1F
In short: as §1

barasertib = compound: CCN(CCCOc1ccc2c(Nc3cc(CC(=O)Nc4cccc(F)c4)[nH]n3)ncnc2c1)CCOP(=O)(O)O [barasertib]
In short: as §1

[2] = compound: CC[C@@H]1C(=O)N(C)c2cnc(Nc3ccc(C(=O)NC4CCN(C)CC4)cc3OC)nc2N1C1CCCC1
In short: as §1

volasertib = compound: CC[C@@H]1C(=O)N(C)c2cnc(Nc3ccc(C(=O)N[C@H]4CC[C@H](N5CCN(CC6CC6)CC5)CC4)cc3OC)nc2N1C(C)C [volasertib]
In short: as §1

[3] = compound: CCn1c(C(=O)N(C2CC2)C2CC2)cc2c3c(ncn3C)c(Nc3cc(C)n(C)n3)nc21
In short: as §1

[4] = compound: CCn1cc(-c2ccnc3[nH]c(-c4cccc(CN(C)C)c4)cc23)c(-c2ccc(NC(=O)N(C)C)cc2)n1
In short: as §1

[5] = compound: CN1CCC(CNc2ccc3ncc(-c4cccc(OC(F)(F)F)c4)n3n2)CC1
In short: as §1

saracatinib = compound: CN1CCN(CCOc2cc(OC3CCOCC3)c3c(Nc4c(Cl)ccc5c4OCO5)ncnc3c2)CC1 [saracatinib]
In short: as §1

sotrastaurin = compound: CN1CCN(c2nc(C3=C(c4c[nH]c5ccccc45)C(=O)NC3=O)c3ccccc3n2)CC1 [sotrastaurin]
In short: as §1

alvocidib = compound: CN1CC[C@H](c2c(O)cc(O)c3c(=O)cc(-c4ccccc4Cl)oc23)[C@H](O)C1 [alvocidib]
In short: as §1

Tubastatin A = compound: CN1CCc2c(c3ccccc3n2Cc2ccc(C(=O)NO)cc2)C1 [Tubastatin A]
In short: as §1

[6] = compound: CNC(=O)C1=CC=CC=C1NC2=NC(=NC=C2Cl)NC3=C(C=C(C=C3)N4CCOCC4)OC
In short: as §1

defactinib = compound: CNC(=O)c1ccc(Nc2ncc(C(F)(F)F)c(NCc3nccnc3N(C)S(C)(=O)=O)n2)cc1 [defactinib]
In short: as §1

[7] = compound: CNc1nc(-c2ccc3c(N)n[nH]c3c2)cc(N2C[C@@H](C(=O)NC3CCCCC3)CC[C@H]2C)n1
In short: as §1

encorafenib = compound: COC(=O)N[C@@H](C)CNc1nccc(-c2cn(C(C)C)nc2-c2cc(Cl)cc(NS(C)(=O)=O)c2F)n1 [encorafenib]
In short: as §1

[8] = compound: COC(=O)[C@H](CCSC)NC(=O)C1=C(C=C(C=C1)NC[C@H](CS)N)C2=CC=CC=C2
In short: as §1

alisertib = compound: COc1cc(Nc2ncc3c(n2)-c2ccc(Cl)cc2C(c2c(F)cccc2OC)=NC3)ccc1C(=O)O [alisertib]
In short: as §1

[9] = compound: COc1cc2nc(-c3cc(F)ccc3O)nc(N[C@@H]3CNC[C@H]3C(C)(C)O)c2cc1OC
In short: as §1

gefitinib = compound: COc1cc2ncnc(Nc3ccc(F)c(Cl)c3)c2cc1OCCCN1CCOCC1 [gefitinib]
In short: as §1

Measured: log2 fold change

CDAN1 (UniProt Q8IWY9)
Chain of UniProt Q8IWY9 (Q8IWY9 whole entry, looked up): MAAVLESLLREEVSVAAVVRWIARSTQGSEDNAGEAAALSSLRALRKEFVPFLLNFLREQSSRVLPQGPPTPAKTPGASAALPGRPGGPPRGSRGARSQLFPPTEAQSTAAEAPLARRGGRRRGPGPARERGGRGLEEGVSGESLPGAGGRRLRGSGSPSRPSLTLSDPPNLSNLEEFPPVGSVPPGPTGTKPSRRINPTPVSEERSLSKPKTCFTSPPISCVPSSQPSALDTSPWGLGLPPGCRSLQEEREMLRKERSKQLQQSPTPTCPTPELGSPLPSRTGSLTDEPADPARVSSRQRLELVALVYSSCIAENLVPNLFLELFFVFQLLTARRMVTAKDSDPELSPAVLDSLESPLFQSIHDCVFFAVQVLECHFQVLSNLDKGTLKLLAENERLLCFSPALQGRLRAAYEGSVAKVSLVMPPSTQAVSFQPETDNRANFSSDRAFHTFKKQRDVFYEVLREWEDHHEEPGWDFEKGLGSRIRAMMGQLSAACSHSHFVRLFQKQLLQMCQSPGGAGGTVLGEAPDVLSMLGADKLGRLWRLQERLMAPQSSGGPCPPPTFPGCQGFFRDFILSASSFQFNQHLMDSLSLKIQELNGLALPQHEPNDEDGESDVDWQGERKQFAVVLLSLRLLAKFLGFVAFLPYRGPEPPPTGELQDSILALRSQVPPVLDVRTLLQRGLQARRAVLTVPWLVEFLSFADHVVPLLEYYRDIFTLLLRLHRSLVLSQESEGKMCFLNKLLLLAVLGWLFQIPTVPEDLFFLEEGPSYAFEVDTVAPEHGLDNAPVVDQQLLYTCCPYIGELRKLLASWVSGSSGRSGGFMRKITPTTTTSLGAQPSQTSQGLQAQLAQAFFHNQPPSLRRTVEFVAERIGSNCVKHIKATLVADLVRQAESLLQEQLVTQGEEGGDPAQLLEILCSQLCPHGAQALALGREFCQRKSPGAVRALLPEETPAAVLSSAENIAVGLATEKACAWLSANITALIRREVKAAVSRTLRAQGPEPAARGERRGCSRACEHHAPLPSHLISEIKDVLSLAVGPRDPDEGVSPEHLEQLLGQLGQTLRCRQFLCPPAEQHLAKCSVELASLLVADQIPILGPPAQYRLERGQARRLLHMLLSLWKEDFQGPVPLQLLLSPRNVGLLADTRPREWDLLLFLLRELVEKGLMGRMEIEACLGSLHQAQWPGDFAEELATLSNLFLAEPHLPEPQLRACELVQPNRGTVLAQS
inactive: vemurafenib -0.047 | [1] 0.004 | barasertib 0.014 | [2] -0.093 | volasertib -0.034 | [3] 0.031 | [4] -0.03 | [5] -0.012 | saracatinib 0.002 | sotrastaurin -0.005 | alvocidib -0.034 | Tubastatin A -0.051 | [6] 0.049 | defactinib 0.039 | [7] 0.017 | encorafenib -0.018 | [8] 0.093 | alisertib 0.02 | [9] -0.022 | gefitinib -0.012

BNIP1 (UniProt Q12981)
Chain of UniProt Q12981 (Q12981 whole entry, looked up): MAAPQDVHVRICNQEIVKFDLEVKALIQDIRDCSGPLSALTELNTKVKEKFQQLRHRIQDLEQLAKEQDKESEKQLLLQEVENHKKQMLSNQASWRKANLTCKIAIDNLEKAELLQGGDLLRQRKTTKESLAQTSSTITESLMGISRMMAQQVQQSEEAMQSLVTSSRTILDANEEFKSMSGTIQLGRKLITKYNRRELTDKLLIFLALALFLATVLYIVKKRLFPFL
inactive: vemurafenib 0.024 | [1] 0 | barasertib 0.057 | [2] -0.032 | volasertib -0.054 | [3] -0.013 | [5] -0.204 | saracatinib 0.032 | sotrastaurin 0.006 | alvocidib 0.231 | Tubastatin A -0.045 | [6] 0.055 | defactinib 0 | [7] -0.014 | encorafenib 0.095 | [8] -0.037 | alisertib 0.004 | [9] 0.004 | gefitinib -0.018
active: [4] 0.287

BLM (UniProt P54132)
inactive: vemurafenib 0.007 | [1] 0.013 | barasertib -0.071 | [2] -0.063 | volasertib -0.029 | [3] 0.054 | [4] 0.247 | [5] -0.14 | saracatinib -0.014 | sotrastaurin -0.01 | alvocidib 0.082 | Tubastatin A -0.07 | [6] 0.071 | defactinib 0.031 | [7] 0.001 | encorafenib 0.043 | [8] 0.018 | alisertib -0.025 | [9] -0.006 | gefitinib -0.054

CAMKK2 (UniProt Q96RR4)
Chain of UniProt Q96RR4 (Q96RR4 whole entry, looked up): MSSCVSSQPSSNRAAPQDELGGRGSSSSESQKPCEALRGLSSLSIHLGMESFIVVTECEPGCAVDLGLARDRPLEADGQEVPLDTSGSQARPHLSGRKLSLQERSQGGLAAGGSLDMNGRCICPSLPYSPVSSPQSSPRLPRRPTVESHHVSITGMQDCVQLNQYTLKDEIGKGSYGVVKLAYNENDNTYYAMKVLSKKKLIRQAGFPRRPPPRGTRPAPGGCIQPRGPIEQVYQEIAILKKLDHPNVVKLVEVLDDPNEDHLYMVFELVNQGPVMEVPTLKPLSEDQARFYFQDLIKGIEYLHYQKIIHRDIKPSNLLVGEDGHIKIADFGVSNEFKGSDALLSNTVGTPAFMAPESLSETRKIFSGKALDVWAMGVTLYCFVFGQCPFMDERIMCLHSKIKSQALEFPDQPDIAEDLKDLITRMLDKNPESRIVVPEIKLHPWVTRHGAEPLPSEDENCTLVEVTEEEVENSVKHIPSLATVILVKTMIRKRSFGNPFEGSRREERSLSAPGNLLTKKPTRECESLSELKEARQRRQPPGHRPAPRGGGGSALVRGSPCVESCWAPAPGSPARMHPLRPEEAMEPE
inactive: vemurafenib -0.07 | [1] -0.026 | barasertib 0.003 | [2] 0.176 | volasertib 0.075 | [3] 0.057 | [4] 0.003 | [5] 0.002 | saracatinib -0.017 | sotrastaurin 0.069 | alvocidib -0.018 | Tubastatin A -0.123 | defactinib 0.059 | [7] -0.113 | encorafenib -0.013 | [8] 0.018 | alisertib -0.01 | [9] 0.019 | gefitinib 0.021
active: [6] 0.277

BSDC1 (UniProt Q9NW68)
Chain of UniProt Q9NW68 (Q9NW68 whole entry, looked up): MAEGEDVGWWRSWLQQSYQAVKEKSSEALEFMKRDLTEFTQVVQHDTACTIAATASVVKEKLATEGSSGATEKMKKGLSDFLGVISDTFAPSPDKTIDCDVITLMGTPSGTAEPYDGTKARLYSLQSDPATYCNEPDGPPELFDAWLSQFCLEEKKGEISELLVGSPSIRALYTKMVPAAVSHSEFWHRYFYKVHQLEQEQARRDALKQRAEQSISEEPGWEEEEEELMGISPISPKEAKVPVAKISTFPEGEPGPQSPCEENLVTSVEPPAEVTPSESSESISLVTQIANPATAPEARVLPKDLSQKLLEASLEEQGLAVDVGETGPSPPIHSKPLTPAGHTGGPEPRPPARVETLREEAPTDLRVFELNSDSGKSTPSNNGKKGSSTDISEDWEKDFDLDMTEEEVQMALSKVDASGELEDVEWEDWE
inactive: vemurafenib 0.027 | [1] 0.053 | barasertib 0.078 | [2] 0.099 | volasertib 0.018 | [3] -0.01 | [4] -0.027 | [5] 0.041 | saracatinib 0.03 | sotrastaurin -0.019 | alvocidib -0.033 | Tubastatin A 0.052 | [6] 0.018 | defactinib 0.031 | [7] -0.025 | encorafenib 0.112 | [8] -0.149 | alisertib 0.026 | [9] -0.031 | gefitinib -0.017

CALM2 (UniProt P0DP24)
active: barasertib 0.564
inactive: vemurafenib 0.028 | [1] 0.011 | [2] 0.038 | volasertib 0.024 | [3] -0.079 | [4] -0.22 | [5] 0.237 | saracatinib 0.029 | sotrastaurin 0 | alvocidib -0.063 | Tubastatin A 0.018 | [6] -0.059 | defactinib -0.016 | [7] 0.124 | encorafenib 0.03 | [8] -0.085 | alisertib 0.011 | [9] 0.026 | gefitinib -0.13

CDK5RAP2 (UniProt Q96SN8)
Chain of UniProt Q96SN8 (Q96SN8 whole entry, looked up): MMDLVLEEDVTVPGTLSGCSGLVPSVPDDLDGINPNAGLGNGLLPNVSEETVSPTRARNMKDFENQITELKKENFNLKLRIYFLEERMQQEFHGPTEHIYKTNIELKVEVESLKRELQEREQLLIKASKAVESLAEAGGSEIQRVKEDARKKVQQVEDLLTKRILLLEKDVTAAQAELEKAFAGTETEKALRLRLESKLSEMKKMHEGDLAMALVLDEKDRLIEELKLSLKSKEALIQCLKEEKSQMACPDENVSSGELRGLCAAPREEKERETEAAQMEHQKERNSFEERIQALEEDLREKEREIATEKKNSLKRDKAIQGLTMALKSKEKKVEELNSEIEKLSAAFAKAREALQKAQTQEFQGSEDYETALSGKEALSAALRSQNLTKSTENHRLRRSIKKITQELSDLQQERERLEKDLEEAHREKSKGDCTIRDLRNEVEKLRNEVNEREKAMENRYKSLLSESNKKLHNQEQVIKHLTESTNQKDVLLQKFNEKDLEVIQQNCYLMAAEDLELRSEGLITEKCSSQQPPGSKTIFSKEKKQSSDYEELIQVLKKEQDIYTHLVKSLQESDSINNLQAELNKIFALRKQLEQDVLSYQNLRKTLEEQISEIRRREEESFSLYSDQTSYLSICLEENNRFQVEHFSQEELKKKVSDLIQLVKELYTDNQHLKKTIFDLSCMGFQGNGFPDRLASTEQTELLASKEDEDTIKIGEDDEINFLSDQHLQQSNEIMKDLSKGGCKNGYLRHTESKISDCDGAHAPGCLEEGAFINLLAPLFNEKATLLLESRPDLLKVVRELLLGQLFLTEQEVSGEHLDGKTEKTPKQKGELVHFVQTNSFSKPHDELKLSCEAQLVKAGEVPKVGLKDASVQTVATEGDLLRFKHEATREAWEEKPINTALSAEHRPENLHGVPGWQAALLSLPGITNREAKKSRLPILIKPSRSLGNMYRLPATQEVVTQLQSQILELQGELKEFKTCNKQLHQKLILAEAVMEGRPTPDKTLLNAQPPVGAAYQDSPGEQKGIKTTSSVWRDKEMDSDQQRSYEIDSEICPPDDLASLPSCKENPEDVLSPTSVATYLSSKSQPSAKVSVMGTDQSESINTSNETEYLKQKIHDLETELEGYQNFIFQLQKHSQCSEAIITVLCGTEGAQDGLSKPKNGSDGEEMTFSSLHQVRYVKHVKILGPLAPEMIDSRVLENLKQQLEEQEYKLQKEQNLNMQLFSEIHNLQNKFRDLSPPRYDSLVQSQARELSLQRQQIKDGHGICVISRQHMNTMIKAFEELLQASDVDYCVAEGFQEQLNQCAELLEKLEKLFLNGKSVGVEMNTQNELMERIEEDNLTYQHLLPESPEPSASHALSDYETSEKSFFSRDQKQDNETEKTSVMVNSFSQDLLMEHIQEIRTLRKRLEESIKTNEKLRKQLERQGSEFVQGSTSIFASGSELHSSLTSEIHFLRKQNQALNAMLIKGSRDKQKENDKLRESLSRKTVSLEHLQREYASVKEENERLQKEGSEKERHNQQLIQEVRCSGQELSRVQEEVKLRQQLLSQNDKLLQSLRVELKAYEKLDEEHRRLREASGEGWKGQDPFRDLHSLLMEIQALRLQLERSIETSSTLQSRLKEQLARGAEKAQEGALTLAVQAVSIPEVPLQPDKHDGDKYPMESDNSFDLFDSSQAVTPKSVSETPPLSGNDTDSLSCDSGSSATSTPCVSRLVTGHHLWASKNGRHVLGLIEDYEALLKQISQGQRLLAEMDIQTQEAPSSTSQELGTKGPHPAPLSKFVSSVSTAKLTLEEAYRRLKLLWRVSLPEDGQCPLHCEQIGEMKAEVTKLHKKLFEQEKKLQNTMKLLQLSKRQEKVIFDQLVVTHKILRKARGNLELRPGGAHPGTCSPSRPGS
inactive: vemurafenib -0.023 | [1] -0.186 | barasertib 0.071 | [2] 0.029 | volasertib -0.3 | [3] 0.001 | [4] 0.016 | [5] -0.067 | saracatinib 0.027 | sotrastaurin -0.008 | alvocidib 0.018 | Tubastatin A -0.15 | [6] 0.009 | defactinib 0.037 | [7] -0.007 | encorafenib 0.045 | [8] 0.012 | alisertib -0.007 | [9] -0.144 | gefitinib -0.021

CDC45 isoform 3 (UniProt O75419)
Chain of UniProt O75419 (O75419 whole entry, looked up): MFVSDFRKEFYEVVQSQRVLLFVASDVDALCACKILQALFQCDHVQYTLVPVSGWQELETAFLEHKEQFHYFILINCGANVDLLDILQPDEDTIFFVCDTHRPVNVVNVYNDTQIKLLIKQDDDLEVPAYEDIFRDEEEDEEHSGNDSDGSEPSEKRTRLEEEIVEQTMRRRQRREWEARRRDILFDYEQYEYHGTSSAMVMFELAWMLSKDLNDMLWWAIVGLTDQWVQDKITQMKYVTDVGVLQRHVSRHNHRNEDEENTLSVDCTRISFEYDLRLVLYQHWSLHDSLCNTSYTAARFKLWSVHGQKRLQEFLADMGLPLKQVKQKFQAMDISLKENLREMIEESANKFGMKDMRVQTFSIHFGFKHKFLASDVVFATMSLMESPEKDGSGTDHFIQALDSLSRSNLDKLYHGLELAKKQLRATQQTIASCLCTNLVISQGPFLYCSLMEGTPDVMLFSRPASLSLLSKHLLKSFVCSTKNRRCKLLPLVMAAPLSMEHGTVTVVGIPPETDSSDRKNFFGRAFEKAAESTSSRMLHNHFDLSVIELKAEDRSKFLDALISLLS
inactive: vemurafenib 0.009 | [1] 0.042 | barasertib -0.015 | [2] -0.05 | volasertib -0.017 | [3] -0.05 | [4] -0.096 | [5] -0.04 | saracatinib 0.007 | sotrastaurin 0.027 | alvocidib 0.031 | Tubastatin A -0.138 | [6] 0.031 | defactinib 0.028 | [7] -0.017 | encorafenib 0.001 | [8] 0.019 | alisertib 0.023 | [9] 0.009 | gefitinib -0.034
